The text below walks through data of PubChem BioAssay (NCI).

This is part of a sample that, as a whole, favours compounds with a hit. Of some 83,000 tested, about 20% had one in any assay.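 Negative percent growth values reflect cell death: -40 means 40% of the cells present at the start died, and -100 means all died.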 A number with no mark means an inactive call. Calls of active or inactive are those of the source. How the source made its calls: active means growth percent below 10; inactive means the rest.

Some test systems named below: HCT-15 colon; SNB-75 CNS; U251 CNS; PC-3 prostate; SK-MEL-5 melanoma; UACC-62 melanoma; LOX IMVI melanoma; SK-MEL-28 melanoma; SNB-19 CNS.
Assay in all cases: NCI-60 one-dose screen, 48 h (100 = growth as untreated, 0 = no growth, -100 = all killed)
Holding throughout (conditions): 10 µM unless noted

As for `O=C1Nc2ccccc2C2c3cccn3-c3ccccc3N12` (stereo not drawn), the growth with HCT-15 colon is 53.9%; in the test on SNB-75 CNS, 40%; in the test on U251 CNS it was 60.2%; with PC-3 prostate it was 66.9%; with SK-MEL-5 melanoma it was 80%; with UACC-62 melanoma it was 57.6%. Besides, the growth is 74.2% in the test with LOX IMVI melanoma and 94.1% with SK-MEL-28 melanoma.

In the case of `COC(=O)C1=C(C)NC(C)=C(C(=O)OCC(C)C)C1c1ccccc1[N+](=O)[O-]` (stereo not drawn), the growth was 41% in the test with HCT-15 colon; 68.6% with SNB-75 CNS; 82.4% in the test with SNB-19 CNS; 68.8% with U251 CNS; 35.8% with PC-3 prostate; 38% in the test on SK-MEL-5 melanoma. Further, the results for the growth with UACC-62 melanoma, with LOX IMVI melanoma and in the test on SK-MEL-28 melanoma were 48.7%, 42.4% and 87.1%, respectively.

With `C=C1C(=O)O[C@H]2[C@H]1CC/C(CNC(=O)c1cc3ccccc3[nH]1)=C\CC[C@@]1(C)O[C@@H]21`, the growth with HCT-15 colon was -78.9% (active); in the test on SNB-75 CNS, 48.4%; in the test on SNB-19 CNS it was 22.4%; in the test on U251 CNS, -16.8% (active); in the test on PC-3 prostate, -48.5% (active); in the test with SK-MEL-5 melanoma, -87.6% (active). Moreover, the growth was -74.9% (active) with UACC-62 melanoma, -78.8% (active) with LOX IMVI melanoma and -57.6% (active) in the test with SK-MEL-28 melanoma.

As to `Cn1c(/C=C/[N+](=O)[O-])cc2ccccc21`, the growth was -56.7% (active) in the test on HCT-15 colon; 44.3% in the test on SNB-75 CNS; 57.7% in the test with SNB-19 CNS; -72.1% (active) with U251 CNS; 47.2% with SK-MEL-5 melanoma; 42.2% with UACC-62 melanoma. The growth in the test on LOX IMVI melanoma was -79.7% (active); in the test on SK-MEL-28 melanoma, 73.3%.

Regarding `CCN(CC)S(=O)(=O)c1ccc(S(=O)(=O)N2CCC[C@@H](C(=O)N3CCN(C(=O)OC(C)(C)C)CC3)C2)cc1`, the growth was 91.8% in the test with HCT-15 colon; 48.7% in the test on SNB-75 CNS; 68.8% in the test with SNB-19 CNS; 81.6% in the test with U251 CNS; 77.5% with PC-3 prostate; 18.2% in the test with SK-MEL-5 melanoma. Moreover, the growth in the test with UACC-62 melanoma was 62.4%; with LOX IMVI melanoma, 58%; in the test with SK-MEL-28 melanoma, 97.6%.

Turning to `N#Cc1c(N2CCOCC2)nc(=S)[nH]c1-c1ccccc1`, the growth is 86.6% in the test on HCT-15 colon; 15.1% with SNB-75 CNS; 84.8% in the test with SNB-19 CNS; 78.5% in the test with U251 CNS; 47% in the test on PC-3 prostate; 63% with SK-MEL-5 melanoma. For the same molecule, the growth in the test on UACC-62 melanoma was 43.6%; in the test on LOX IMVI melanoma, 80%; in the test with SK-MEL-28 melanoma, 79.6%.

In the case of `O=C1N[C@@H]2[C@@H](O)[C@@H](O)[C@H](O)C[C@H]2c2cc3c(c(O)c21)OCCO3`, the growth in the test with HCT-15 colon was -11.9% (active); in the test with SNB-75 CNS, -4.29% (active); with U251 CNS it was -14.9% (active); in the test with PC-3 prostate, -9.66% (active); with SK-MEL-5 melanoma, -52.1% (active); with UACC-62 melanoma it was -13.3% (active). For the same molecule, the growth in the test on LOX IMVI melanoma is -41.1% (active); in the test with SK-MEL-28 melanoma it was -16.4% (active).

With `C=CC(=O)N1CCN(c2ccc3cccc(NC(=O)c4cnc(C)cn4)c3n2)CC1`, the growth is 21.3% in the test with HCT-15 colon; 15.4% in the test with SNB-75 CNS; 62.4% in the test with SNB-19 CNS; 32.1% with U251 CNS; 43.5% in the test on PC-3 prostate; 61.4% in the test on SK-MEL-5 melanoma. Besides, the growth in the test with UACC-62 melanoma was 26.9%; in the test with LOX IMVI melanoma, 33.4%; with SK-MEL-28 melanoma, 68%.

For the molecule `O=C(Nc1ccccc1)c1sc(-c2ccccc2)cc1O`, the growth with HCT-15 colon is 97.4%; in the test with SNB-75 CNS, 82.6%; with SNB-19 CNS, 101%; in the test on U251 CNS, 98.5%; in the test on PC-3 prostate, 95.2%; with SK-MEL-5 melanoma, 83.7%. The growth in the test with UACC-62 melanoma was 67%; in the test with LOX IMVI melanoma it was 109%; with SK-MEL-28 melanoma it was 84.4%.

`COc1cc2c(cc1O)[C@@]1(C)[C@H](c3ccccc3Br)OC(=O)N1CC2`: the growth with HCT-15 colon was 94.9%; with SNB-75 CNS, 102%; in the test on SNB-19 CNS, 95.2%; in the test with U251 CNS, 89.3%; in the test with PC-3 prostate it was 71.3%; in the test with SK-MEL-5 melanoma, 68%. The growth with UACC-62 melanoma was 72.1%; in the test on LOX IMVI melanoma, 90.6%; in the test with SK-MEL-28 melanoma, 99.1%.

With `C/C(C=O)=C\c1ccc2c(c1)OCO2`, the growth in the test with HCT-15 colon is 108%; in the test with SNB-75 CNS, 102%; in the test on U251 CNS it was 107%; in the test on PC-3 prostate, 104%; with SK-MEL-5 melanoma it was 105%; with UACC-62 melanoma, 105%. Also, the results for the growth in the test with LOX IMVI melanoma and in the test on SK-MEL-28 melanoma were 96.7% and 124%, respectively.

With `COc1ccc(C(O)c2cc3c(N)c(C(=O)Nc4cccc(Cl)c4)sc3nc2C)cc1` (stereo not drawn), the growth with HCT-15 colon is 11.6%; with SNB-75 CNS, 31.2%; in the test with SNB-19 CNS, 28.3%; in the test with U251 CNS, 23.6%; in the test with PC-3 prostate it was 27.3%; with SK-MEL-5 melanoma, -16.9% (active). Further, the growth was 27.5% with UACC-62 melanoma, 30.7% in the test on LOX IMVI melanoma and 65.8% in the test with SK-MEL-28 melanoma.

`CC(CN)[C@@H]1CC[C@]2(CO)CC[C@]3(C)[C@H](CC[C@@H]4[C@@]5(C)CCC(N)C(C)(C)[C@@H]5CC[C@]43C)[C@@H]12` (stereo partly drawn): the growth was -75.4% (active) in the test on HCT-15 colon; 52.2% with SNB-75 CNS; 5.3% (active) in the test on SNB-19 CNS; -88.4% (active) with U251 CNS; -76.2% (active) in the test with PC-3 prostate; 57.5% in the test with SK-MEL-5 melanoma. The growth in the test on UACC-62 melanoma is 104%; in the test on LOX IMVI melanoma it was -72.1% (active); in the test on SK-MEL-28 melanoma, -39.8% (active).
